As usually defined, the AC50 is the concentration giving half of the maximal activity seen.

The text below walks through data of PubChem BioAssay (EPA / NIEHS).

A short description of assay [1]: ATG_EGR_CIS: Attagene CIS-FACTORIAL HepG2 Assay for human Early Growth Response 1 (EGR1) (AID 2282938). The conditions noted are these: HepG2 Attagene CIS-FACTORIAL EGR reporter mRNA; actives raise or lower the signal. The method, boiled down: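 Read-out: fluorescent reporter-mRNA fragments resolved by capillary electrophoresis after RT-PCR, 24 h post-dose in transiently transfected HepG2. Endogenous transcription-factor activity reported via cis-element-regulated reporter units; gain or loss fitted relative to DMSO.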

The target of assay [2] is human Retinoid X Receptor beta (RXRb), RXRB (gene 6257) (UniProt P28702). As to the kind of experiment: ATG_RXRb_TRANS: Attagene TRANS-FACTORIAL HepG2 Assay for human Retinoid X Receptor beta (RXRb) (AID 2283013; active = hit-call score of the fitted dose curve at least 0.9, where 1 is the maximum). The method, boiled down:
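Readout is reporter transcript induction after 24 h dosing. It is measured by RT-PCR of total RNA followed by fluorescent capillary electrophoresis. HepG2 liver cells carry transfected multiple reporter units driven by an exogenous RXRb-Gal4 fusion; activity is relative to DMSO.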

The target of assay [3] is human Peroxisome Proliferator-activated Receptor delta (PPARd), PPARD (gene 5467) (UniProt Q03181). The assay is described as follows: ATG_PPARd_TRANS: Attagene TRANS-FACTORIAL HepG2 Assay for human Peroxisome Proliferator-activated Receptor delta (PPARd) (AID 2283002; active = hit-call score of the fitted dose curve at least 0.9, where 1 is the maximum). Summed up: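 HepG2 cells transiently transfected with multiplexed GAL4-UAS reporter units and exogenous chimeric NR-Gal4 proteins; 24 h compound exposure. Reporter mRNA measured by RT-PCR, 6-FAM labelling, HpaI digestion and capillary electrophoresis; gain of signal versus DMSO.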

The target in assay [4] is Hepatocyte nuclear factor 6 (Homo sapiens) (UniProt Q9UBC0). The assay is described as follows: ATG_HNF6_CIS: Attagene CIS-FACTORIAL HepG2 Assay for human Hepatocyte Nuclear Factor 6 (HNF6) (AID 2282952). The conditions noted are these: HepG2 Attagene cis-factorial HNF6 reporter transcription; actives raise or lower the signal. Summed up: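 Endogenous factor activity read in transiently transfected HepG2 via promoter-regulated reporter transcripts. RNA harvested 24 h post-dosing, reverse-transcribed, PCR-amplified, FAM-labelled, HpaI-digested and resolved by capillary electrophoresis; fitted in both directions against DMSO.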

A short description of assay [5]: ATG_M_19_TRANS: Attagene TRANS-FACTORIAL HepG2 Assay for M19 Transcription Factor (Internal Marker) (AID 2282974; active = hit-call score of the fitted dose curve at least 0.9, where 1 is the maximum). The conditions noted are these: HepG2 Attagene TRANS-FACTORIAL M19 internal marker reporter. Summed up: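 24 h chemical exposure of transiently transfected HepG2 (MRTU library). RNA → oligo(dT) RT → PCR → 6-FAM labelling → HpaI cut → CE fluorescence. Positive-direction fit vs DMSO baseline; background internal-marker readout.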

The nature of assay [6]: BSK_3C_TissueFactor: BioMAP Diversity Plus: 3C Assay for Tissue Factor Biomarker Activity (AID 2282997). To be noted: BioMAP 3C HUVEC, tissue factor biomarker readout; actives raise or lower the signal. The method, boiled down:
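Tissue factor on primary human umbilical vein endothelium was read by ELISA 24 h after dosing, gain or loss relative to DMSO. Cytotoxicity ran alongside via SRB (0.1%, TCA-fixed, 560 nm).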

Read-out in assay [7]: Intercellular Adhesion Molecule 1 (ICAM1), ICAM1 (gene 3383)
As to the kind of experiment: BSK_3C_ICAM1: BioMAP Diversity Plus: 3C Assay for Intercellular Adhesion Molecule 1 (ICAM1) Biomarker Activity (AID 2283003). To be noted: primary human endothelial cells (HUVEC); actives raise or lower the signal. The method, boiled down: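 ELISA readout of ICAM1 in human umbilical vein endothelial cells in the 3C system, taken 24 h post-dose. Gain or loss of signal versus DMSO was fitted in both directions, with SRB total-protein staining run in parallel.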

Read-out in assay [8]: E-selectin (Homo sapiens) (UniProt P16581)
As to the kind of experiment: BSK_3C_Eselectin: BioMAP Diversity Plus: 3C Assay for Eselectin Biomarker Activity (AID 2283015).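 For outcome: cell surface E-selectin protein quantified by ELISA 24 h after dosing.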 The conditions noted are these: primary human endothelial cells (HUVEC); actives raise or lower the signal. The method, boiled down: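 E-selectin ELISA readout, fitted bidirectionally relative to DMSO, taken 24 h post-dosing in HUVEC cultures of the 3C system. Overt cytotoxicity tracked with sulforhodamine B staining of parallel wells.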

Read-out in assay [9]: Pselectin, SELP (gene 6403)
The assay is described as follows: BSK_4H_Pselectin: BioMAP Diversity Plus: 4H Assay for Pselectin Biomarker Activity (AID 2283026). To be noted: primary human endothelial cells (HUVEC); actives raise or lower the signal. Summed up: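 ELISA of surface P-selectin on HUVEC, 24 h after dosing, with parallel SRB staining (0.1% after 10% TCA fixation, 560 nm) for overt cytotoxicity. Activity fitted in both directions relative to DMSO.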

Read-out in assay [10]: Human Leukocyte Antigen - DR isotype (HLADR), HLA-DRA (gene 3122)
As to the kind of experiment: BSK_BE3C_HLADR: BioMAP Diversity Plus: BE3C Assay for Human Leukocyte Antigen - DR isotype (HLADR) Biomarker Activity (AID 2283032). To be noted: primary human bronchial epithelial cells; actives raise or lower the signal. Summed up:
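Cell-surface HLA-DR ELISA readout at 24 h after dosing in the BE3C primary human lung bronchial epithelial system; gain or loss of signal against DMSO, with parallel sulforhodamine B staining of total protein for overt cytotoxicity.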

Read-out in assay [11]: Vascular cell adhesion molecule 1 (VCAM1), VCAM1 (gene 7412)
As to the kind of experiment: BSK_4H_VCAM1: BioMAP Diversity Plus: 4H Assay for Vascular cell adhesion molecule 1 (VCAM1) Biomarker Activity (AID 2283033).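 For outcome: cell-surface VCAM-1 protein measured by ELISA.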 To be noted: primary human endothelial cells (HUVEC); actives raise or lower the signal. Summed up: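 VCAM-1 ELISA read 24 h after chemical dosing of HUVEC in the BioMAP 4H system, with gain or loss of signal fitted relative to DMSO. Parallel SRB staining (560 nm) checked overt cytotoxicity.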

Read-out in assay [12]: Interferon-gamma inducible Protein 10 (IP10), CXCL10 (gene 3627)
As to the kind of experiment: BSK_BE3C_IP10: BioMAP Diversity Plus: BE3C Assay for Interferon-gamma inducible Protein 10 (IP10) Biomarker Activity (AID 2283034). To be noted: primary human bronchial epithelial cells; actives raise or lower the signal. The method, boiled down: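 IP-10 quantified by ELISA in human primary bronchial epithelial cell cultures at 24 hours post-dosing. Gain or loss of signal fitted relative to DMSO; parallel SRB staining assessed overt cytotoxicity.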

Read-out in assay [13]: urokinase plasminogen activator (uPA), PLAU (gene 5328)
As to the kind of experiment: BSK_BE3C_uPA: BioMAP Diversity Plus: BE3C Assay for urokinase plasminogen activator (uPA) Biomarker Activity (AID 2283038).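 For outcome: uPA protein level quantified by ELISA in cell cultures; uPA read one day after compound addition.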 The conditions noted are these: primary human bronchial epithelial cells; actives raise or lower the signal. The method, boiled down:
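ELISA for uPA on human primary bronchial epithelial cultures 24 h post-treatment, gain or loss against DMSO. Parallel SRB staining (0.1% after 10% TCA fixation, 560 nm) assessed overt cytotoxicity.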

Read-out in assay [14]: Interleukin-6 (IL6), IL6 (gene 3569)
As to the kind of experiment: BSK_CASM3C_IL6: BioMAP Diversity Plus: CASM3C Assay for Interleukin-6 (IL6) Biomarker Activity for (AID 2283040). The conditions noted are these: primary human coronary artery smooth muscle cells; actives raise or lower the signal.

Read-out in assay [15]: Tissue Factor, F3 (gene 2152)
The assay is described as follows: BSK_CASM3C_TissueFactor: BioMAP Diversity Plus: CASM3C Assay for Tissue Factor Biomarker Activity (AID 2283052).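 Note: cell surface tissue factor protein level read by ELISA.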 The conditions noted are these: primary human coronary artery smooth muscle cells; actives raise or lower the signal.

Read-out in assay [16]: Urokinase-type plasminogen activator receptor (uPAR), PLAUR (gene 5329)
As to the kind of experiment: BSK_CASM3C_uPAR: BioMAP Diversity Plus: CASM3C Assay for Urokinase-type plasminogen activator receptor (uPAR) Biomarker Activity (AID 2283054).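 Note: cell-surface uPAR protein level quantified by ELISA.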 The conditions noted are these: primary human coronary artery smooth muscle cells; actives raise or lower the signal.

Read-out in assay [17]: Collagen III, COL3A1 (gene 1281)
The assay is described as follows: BSK_hDFCGF_CollagenIII: BioMAP Diversity Plus: hDFCGF Assay for Collagen III Biomarker Activity (AID 2283056). To be noted: primary human foreskin fibroblasts; actives raise or lower the signal. The method, boiled down:
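ELISA readout of Collagen III in human dermal (foreskin) fibroblasts, taken 24 h post-treatment. Gain or loss relative to DMSO vehicle fitted in both directions.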

Read-out in assay [18]: Epidermal growth factor receptor (EGFR), EGFR (gene 1956)
As to the kind of experiment: BSK_hDFCGF_EGFR: BioMAP Diversity Plus: hDFCGF Assay for Epidermal growth factor receptor (EGFR) Biomarker Activity (AID 2283057). To be noted: primary human foreskin fibroblasts; actives raise or lower the signal. The method, boiled down: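 EGFR levels by ELISA in human dermal fibroblast cultures, 24 h post-treatment, fitted bidirectionally versus DMSO. Parallel wells stained with sulforhodamine B to detect overt cytotoxicity.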

Read-out in assay [19]: Interleukin-8 (IL8), CXCL8 (gene 3576)
The assay is described as follows: BSK_LPS_IL8: BioMAP Diversity Plus: LPS Assay for Interleukin-8 (IL8) Biomarker Activity (AID 2283078). To be noted: primary human HUVEC with PBMC; actives raise or lower the signal. The method, boiled down:
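ELISA read-out of IL-8 after 24 h chemical treatment of LPS-activated endothelial/PBMC human primary co-cultures. Changes either up or down relative to DMSO; overt cytotoxicity checked by sulforhodamine B staining in parallel wells.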

Read-out in assay [20]: Tissue Factor, F3 (gene 2152)
The assay is described as follows: BSK_LPS_TissueFactor: BioMAP Diversity Plus: LPS Assay for Tissue Factor Biomarker Activity (AID 2283084). The conditions noted are these: primary human HUVEC with PBMC; actives raise or lower the signal. Summed up: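 Compound was added to an endothelial cell/PBMC co-culture, and after 24 h tissue factor (CD142) was read by ELISA. Gain or loss of signal was fitted against a DMSO baseline, and parallel SRB staining (560 nm) tracked overt cytotoxicity.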

Where “and” joins values, the source holds several entries; their conditions need not be identical. Equal entries are not always repeated. Records with an inconclusive call do not appear. Some structures have more than one record in an assay (separate samples or runs), and their calls can disagree. Calls of active or inactive are those of the source. Rule for the calls, unless noted: active = hit-call score of the fitted dose curve at least 0.9, where 1 is the maximum; inactive = score below 0.9.

Sequence of human Retinoid X Receptor beta (RXRb), RXRB (gene 6257) (P28702 whole entry, looked up, the tested form may be a part): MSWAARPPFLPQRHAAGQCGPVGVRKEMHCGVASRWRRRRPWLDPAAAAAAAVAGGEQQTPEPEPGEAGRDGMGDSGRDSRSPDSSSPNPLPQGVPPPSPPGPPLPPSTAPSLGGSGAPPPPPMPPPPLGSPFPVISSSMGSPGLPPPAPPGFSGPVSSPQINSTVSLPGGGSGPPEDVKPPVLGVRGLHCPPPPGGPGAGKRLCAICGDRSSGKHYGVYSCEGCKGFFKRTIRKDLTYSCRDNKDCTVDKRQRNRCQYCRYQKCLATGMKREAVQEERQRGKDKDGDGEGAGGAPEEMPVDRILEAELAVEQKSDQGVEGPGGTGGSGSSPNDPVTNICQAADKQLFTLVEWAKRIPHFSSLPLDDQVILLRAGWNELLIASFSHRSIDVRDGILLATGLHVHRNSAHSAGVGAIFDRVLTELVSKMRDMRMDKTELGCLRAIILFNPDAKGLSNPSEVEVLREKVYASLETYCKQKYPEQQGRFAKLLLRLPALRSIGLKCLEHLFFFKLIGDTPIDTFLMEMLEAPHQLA
Sequence of human Peroxisome Proliferator-activated Receptor delta (PPARd), PPARD (gene 5467) (Q03181 whole entry, looked up, the tested form may be a part): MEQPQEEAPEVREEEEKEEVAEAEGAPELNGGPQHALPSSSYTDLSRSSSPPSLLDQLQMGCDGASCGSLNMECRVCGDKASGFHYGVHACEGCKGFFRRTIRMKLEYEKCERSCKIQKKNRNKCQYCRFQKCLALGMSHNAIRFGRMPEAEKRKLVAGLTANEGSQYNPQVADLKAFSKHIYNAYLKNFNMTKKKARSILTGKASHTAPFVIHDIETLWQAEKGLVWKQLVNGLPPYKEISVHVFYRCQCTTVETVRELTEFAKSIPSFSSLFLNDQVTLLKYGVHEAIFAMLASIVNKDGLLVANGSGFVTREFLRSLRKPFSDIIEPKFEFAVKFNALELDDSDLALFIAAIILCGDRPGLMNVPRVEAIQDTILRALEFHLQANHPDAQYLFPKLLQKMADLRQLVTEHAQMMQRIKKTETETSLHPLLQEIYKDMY
Sequence of E-selectin (Homo sapiens) (P16581 whole entry, looked up): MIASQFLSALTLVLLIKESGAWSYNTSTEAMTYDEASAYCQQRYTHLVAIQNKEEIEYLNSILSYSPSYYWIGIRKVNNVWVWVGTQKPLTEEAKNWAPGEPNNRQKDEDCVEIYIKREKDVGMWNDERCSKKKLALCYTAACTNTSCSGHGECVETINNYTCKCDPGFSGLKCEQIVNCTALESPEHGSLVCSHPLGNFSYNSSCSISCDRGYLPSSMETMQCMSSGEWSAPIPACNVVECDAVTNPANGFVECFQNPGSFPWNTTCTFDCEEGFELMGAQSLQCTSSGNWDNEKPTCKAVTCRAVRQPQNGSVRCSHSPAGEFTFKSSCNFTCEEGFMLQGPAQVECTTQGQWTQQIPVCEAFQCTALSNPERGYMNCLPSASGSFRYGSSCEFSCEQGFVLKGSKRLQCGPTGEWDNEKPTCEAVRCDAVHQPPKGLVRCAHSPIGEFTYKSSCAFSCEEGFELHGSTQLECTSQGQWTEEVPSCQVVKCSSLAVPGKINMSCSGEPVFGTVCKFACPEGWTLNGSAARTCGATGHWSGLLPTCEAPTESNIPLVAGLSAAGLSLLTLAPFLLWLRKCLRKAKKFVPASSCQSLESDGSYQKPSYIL
Sequence of Hepatocyte nuclear factor 6 (Homo sapiens) (Q9UBC0 whole entry, looked up): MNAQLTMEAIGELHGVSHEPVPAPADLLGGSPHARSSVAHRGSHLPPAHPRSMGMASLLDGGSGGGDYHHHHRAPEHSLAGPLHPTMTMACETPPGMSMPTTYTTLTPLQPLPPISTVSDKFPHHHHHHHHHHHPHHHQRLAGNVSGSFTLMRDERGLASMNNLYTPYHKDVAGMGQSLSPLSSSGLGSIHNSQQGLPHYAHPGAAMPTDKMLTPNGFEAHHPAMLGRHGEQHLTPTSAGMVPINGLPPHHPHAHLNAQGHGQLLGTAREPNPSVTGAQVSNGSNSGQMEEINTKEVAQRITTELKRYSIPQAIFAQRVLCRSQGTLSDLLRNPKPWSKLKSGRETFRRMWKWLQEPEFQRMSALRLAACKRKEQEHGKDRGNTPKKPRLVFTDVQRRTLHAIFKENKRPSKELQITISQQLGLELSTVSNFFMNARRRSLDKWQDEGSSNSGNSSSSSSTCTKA

As to `O=C(C1CCCCC1)N1CC(=O)N2CCc3ccccc3C2C1` (stereo not drawn), the compound was classed as inactive in assay [1] and in assay [2].

In the case of `COc1c2occc2cc2ccc(=O)oc12`, the result in assay [1] and in assay [3] was inactive. Moreover, the AC50 in assay [2] was 100 µM (active).

`CC(=O)OC(C)(C)Cc1ccccc1`: the compound was classed as inactive in assay [4], in [5] and in assay [3].

Take `O=[N+]([O-])c1cc(S(=O)(=O)Nc2ccccc2)ccc1Nc1ccccc1`: the AC50 in [6] is 34.8 µM (active); in assay [8], 13.3 µM (active); in assay [9], 32.2 µM (active) and 31.7 µM (active); in assay [10] it was 31 µM (active) and 32 µM (active); in [11], 27.2 µM (active); in [12], 32.4 µM (active) and 31.9 µM (active). In addition, the concentration at half-maximal activity (AC50) in assay [13] was 34.9 µM (active); in [14] it was 20 µM (active) and 10.3 µM (active); in [17], 5.82 µM (active) and 5.34 µM (active); in assay [18], 30.4 µM (active) and 31.3 µM (active); in assay [19], 22.7 µM (active) and 20 µM (active); in assay [20] it was 2.78 µM (active). In addition, the result in [6], in assay [7], in [8], in assay [11], in [13] and in [15] was inactive. In addition, the outcome in assay [16] and in assay [20] was inactive.

Consider `CCCCC(CC)COC(=O)C=Cc1ccc(OC)cc1` (stereo not drawn), for which the AC50 in assay [6] is 5.17 µM (active) and 7.14 µM (active); in assay [8], 27.5 µM (active) and 11.4 µM (active); in [9], 33.3 µM (active) and 38.7 µM (active); in [11] it was 5.26 µM (active) and 3.42 µM (active); in assay [15], 6.67 µM (active); in assay [17], 9.77 µM (active) and 7.79 µM (active). Also, the AC50 in assay [19] is 12.9 µM (active); in [20], 7.72 µM (active). Besides, the outcome in assay [7], in assay [10], in assay [12], in [13], in assay [14] and in assay [15] was inactive. Moreover, the outcome in [16], in [18], in [19] and in [20] was inactive.

For the compound `OCCc1ccccn1`, the compound was classed as inactive in assay [1], in [5] and in assay [3].

As to `Oc1ccc(Cl)cc1C1CCCC1`, the AC50 in [1] was 54.7 µM (active); in assay [4] it was 55.6 µM (active); in assay [2] it was 3.12 µM (active). For the same compound, the compound was classed as inactive in [3].
